Experimental data taken from PubChem BioAssay (Tox21).
Records with an inconclusive call do not appear. Active and inactive are the calls of the source. Unless noted, calls come from the whole dose curve; as a rule, active = well fitted curve in the direction sought with a large enough effect in the repeat runs; inconclusive = weak or mixed curves; inactive = no such curve, though single readings can be large; an effect the other way counts as inactive or inconclusive.

Tests used:
[1] = target: Retinoic acid receptor RXR-alpha (Homo sapiens) (UniProt P19793); experiment: qHTS assay to identify small molecule agonists of the RXR signaling pathway (AID 1159527; calls by dose curve; note: nearly all actives have a fitted effect of over 35% in size; note: potency is the fitted concentration of half-maximal effect)
Chain of Retinoic acid receptor RXR-alpha (Homo sapiens) (P19793 whole entry, looked up): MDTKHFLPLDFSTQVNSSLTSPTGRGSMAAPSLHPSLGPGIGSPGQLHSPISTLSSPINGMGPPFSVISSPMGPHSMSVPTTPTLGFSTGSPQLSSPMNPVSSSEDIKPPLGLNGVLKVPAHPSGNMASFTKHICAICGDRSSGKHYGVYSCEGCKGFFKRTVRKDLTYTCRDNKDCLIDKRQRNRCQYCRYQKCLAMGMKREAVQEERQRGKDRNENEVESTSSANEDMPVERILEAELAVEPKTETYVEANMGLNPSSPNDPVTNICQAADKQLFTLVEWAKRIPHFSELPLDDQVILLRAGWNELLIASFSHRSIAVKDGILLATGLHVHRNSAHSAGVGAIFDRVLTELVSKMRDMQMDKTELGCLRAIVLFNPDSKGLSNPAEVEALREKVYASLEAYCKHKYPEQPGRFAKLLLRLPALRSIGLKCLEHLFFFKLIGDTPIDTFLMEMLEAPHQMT
Summary of the method: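 Reporter activation is measured as beta-lactamase activity via FRET substrate cleavage (emission 460/530 nm) in HEK 293T cells expressing an RXR-alpha-driven bla construct, following 16 hr compound exposure at 37 C.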

[2] = qHTS assay to identify small molecule agonists of the RXR signaling pathway - cell viability counter screen (AID 1159529); note: series mostly up to about 77 µM; nearly all actives have a fitted effect of over 50% in size
Summary of the method: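 Tox21 10K compounds were tested for cytotoxicity against GeneBLAzer RXR-alpha HEK 293T cells grown in 2% charcoal-stripped FBS. Exposure lasted 16 hr at 37 C, 5% CO2; viability read by CellTiter-Glo luminescence.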

[3] = qHTS assay to identify small molecule antagonists of the retinoid acid receptor (RAR) signaling pathway - cell viability counter screen (AID 1159551); note: nearly all actives have a fitted effect of over 35% in size
Summary of the method: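 Cytotoxicity counter screen: ATP content quantified by CellTiter-Glo luminescence in C3RL4 cells treated 6 hr at 37 C with compound and retinol (1 uM final). Cells plated at 1,000/well and cultured overnight before dosing.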

[4] = qHTS assay to identify small molecule antagonists of the retinoic acid receptor (RAR) signaling pathway (AID 1159552; note: nearly all actives have a fitted effect of over 50% in size)
Summary of the method: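 Overnight-plated C3RL4 reporter cells get compound, then retinol to 1 uM final; plates sit 6 hr at 37 C, 5% CO2. A luciferase reagent is added and light output recorded after 30 min at room temperature.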

[5] = qHTS assay to identify small molecule antagonists of the constitutive androstane receptor (CAR) signaling pathway - cell viability counter screen (AID 1224837); note: series mostly up to about 92 µM; nearly all actives have a fitted effect of over 45% in size
Summary of the method: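 Cytotoxicity counter-screen: CellTiter-Fluor fluorescence after 23 h compound exposure (15-point qHTS) in double-stable HepG2-CYP2B6-hCAR cells, with 50 nM CITCO added.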

[6] = target: Nuclear receptor subfamily 1 group I member 3 (Homo sapiens) (UniProt Q14994); experiment: qHTS assay to identify small molecule antagonists of the constitutive androstane receptor (CAR) signaling pathway (AID 1224838);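 note: HepG2 cells stably expressing hCAR with CYP2B6 luciferase reporter stimulated by CITCO; nearly all actives have a fitted effect of over 40% in size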
Chain of Nuclear receptor subfamily 1 group I member 3 (Homo sapiens) (Q14994 whole entry, looked up): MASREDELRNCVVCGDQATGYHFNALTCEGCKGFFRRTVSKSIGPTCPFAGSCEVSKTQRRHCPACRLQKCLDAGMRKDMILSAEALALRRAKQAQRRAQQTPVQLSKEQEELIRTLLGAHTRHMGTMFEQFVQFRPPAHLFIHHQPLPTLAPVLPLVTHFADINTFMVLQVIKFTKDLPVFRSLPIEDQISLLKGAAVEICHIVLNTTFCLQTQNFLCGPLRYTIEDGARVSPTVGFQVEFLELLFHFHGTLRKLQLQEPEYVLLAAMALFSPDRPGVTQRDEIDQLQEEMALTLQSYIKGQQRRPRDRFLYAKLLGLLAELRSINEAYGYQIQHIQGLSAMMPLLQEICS
Summary of the method: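 Antagonism measured as luciferase signal (ONE-Glo, 30 min, room temperature) in CAR-stimulated cells: HepG2-CYP2B6-hCAR double-stable line exposed 24 hr at 37 C to compound in a 15-point series plus 50 nM CITCO.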

[7] = qHTS assay to identify small molecule antagonists of the estrogen related receptor signaling pathway with the pleiotropic PPARgamma coactivator (PGC) from Tox21 10K library - cell viability counter screen (AID 1224840; active = well fitted cell-killing curve with a large enough effect in the repeat runs, not every such curve was filed as active; note: nearly all actives have a fitted effect of over 40% in size)
Summary of the method: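 Counter-screen for cytotoxicity: after 17.5 h compound exposure at 37 C, CellTiter-Fluor reagent added to PGC/ERR cells for 30 min and fluorescence read. Cells were seeded at 2,000 per well 6 h before dosing.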

[8] = target: Thyrotropin receptor (Homo sapiens) (UniProt P16473); experiment: qHTS assay to identify small molecule agonists of the thyroid stimulating hormone receptor (TSHR) signaling pathway (AID 1224843; calls by dose curve; note: nearly all actives have a fitted effect of over 45% in size)
Chain of Thyrotropin receptor (Homo sapiens) (P16473 whole entry, looked up): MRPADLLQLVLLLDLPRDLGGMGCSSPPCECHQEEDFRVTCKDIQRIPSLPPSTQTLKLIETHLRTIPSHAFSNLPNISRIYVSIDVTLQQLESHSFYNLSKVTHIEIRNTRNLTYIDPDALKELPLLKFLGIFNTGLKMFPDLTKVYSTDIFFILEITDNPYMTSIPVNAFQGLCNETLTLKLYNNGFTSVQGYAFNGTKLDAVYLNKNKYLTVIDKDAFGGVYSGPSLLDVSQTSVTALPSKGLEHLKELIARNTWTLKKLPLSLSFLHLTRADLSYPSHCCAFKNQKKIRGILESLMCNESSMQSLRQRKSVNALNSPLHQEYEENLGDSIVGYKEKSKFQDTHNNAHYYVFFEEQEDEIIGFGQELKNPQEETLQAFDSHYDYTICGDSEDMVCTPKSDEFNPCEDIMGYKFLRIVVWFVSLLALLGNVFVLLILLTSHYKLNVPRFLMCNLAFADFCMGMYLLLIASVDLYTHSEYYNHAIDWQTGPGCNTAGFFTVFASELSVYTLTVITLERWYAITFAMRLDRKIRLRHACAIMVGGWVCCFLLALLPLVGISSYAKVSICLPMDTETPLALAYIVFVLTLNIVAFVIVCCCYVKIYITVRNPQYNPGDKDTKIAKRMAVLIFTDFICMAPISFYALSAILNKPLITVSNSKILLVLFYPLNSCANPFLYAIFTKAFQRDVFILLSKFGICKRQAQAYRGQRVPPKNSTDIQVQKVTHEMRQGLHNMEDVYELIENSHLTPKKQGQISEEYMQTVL
Summary of the method: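 Compounds are titrated over 15 concentrations, in triplicate, onto TSHR-HEK293 cells seeded at 800/well. Plates sit 30 min at room temperature before cAMP-d2 and anti-cAMP cryptate are added; signal is read after a further hour.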

[9] = qHTS assay to identify small molecule antagonists of the estrogen related receptor (ERR) signaling pathway from Tox21 library - cell viability counter screen (AID 1224834); note: nearly all actives have a fitted effect of over 30% in size
Summary of the method: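 CellTiter-Fluor fluorescence, read after 30 min at 37 C, measures viability of ERR cells. Cells plated at 2,000/well and incubated 6 h before pin-tool compound addition, then exposed 17.5 hours at 37 C.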

[10] = qHTS assay to identify small molecule agonists of the constitutive androstane receptor (CAR) signaling pathway - cell viability counter screen (AID 1224836); note: series mostly up to about 92 µM; nearly all actives have a fitted effect of over 45% in size
Summary of the method: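 Fluorescence from CellTiter-Fluor indicates live cells after 23 h exposure. The human hepatoma line expresses hCAR and a CYP2B6-2.2kb reporter. Incubation medium contains 0.75 uM PK11195 (final).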

[11] = target: Nuclear receptor subfamily 1 group I member 3 (Homo sapiens) (UniProt Q14994); experiment: qHTS assay to identify small molecule agonists of the constitutive androstane receptor (CAR) signaling pathway (AID 1224839);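 note: HepG2 cells stably carrying human CAR and a CYP2B6 luciferase reporter; series mostly up to about 92 µM; nearly all actives have a fitted effect of over 15% in size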
Summary of the method: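 Stable hCAR/CYP2B6-2.2kb HepG2 line in DMEM with 10% FBS; compounds (15 concentrations) and 0.75 uM PK11195 final, 24 h at 37 C/5% CO2, then ONE-Glo luminescence after 30 min.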

[12] = qHTS assay to identify small molecule agonists of the retinoic acid receptor (RAR) signaling pathway (AID 1159553)
Summary of the method: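 Luminescence was measured 30 min after luciferase reagent addition at room temperature. Before that, C3RL4 reporter cells (1,000 per well, plated overnight) were treated with compound for 6 hr at 37 C and 5% CO2.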

[13] = target: Luciferin 4-monooxygenase (Photinus pyralis) (UniProt P08659); experiment: qHTS assay to identify small molecule inhibitors of firefly luciferase (AID 1224835); note: nearly all actives have a fitted effect of over 25% in size; note: potency is the fitted concentration of half-maximal effect; for activity change, negative = inhibition: series mostly up to about 120 µM
Chain of Luciferin 4-monooxygenase (Photinus pyralis) (P08659 whole entry, looked up): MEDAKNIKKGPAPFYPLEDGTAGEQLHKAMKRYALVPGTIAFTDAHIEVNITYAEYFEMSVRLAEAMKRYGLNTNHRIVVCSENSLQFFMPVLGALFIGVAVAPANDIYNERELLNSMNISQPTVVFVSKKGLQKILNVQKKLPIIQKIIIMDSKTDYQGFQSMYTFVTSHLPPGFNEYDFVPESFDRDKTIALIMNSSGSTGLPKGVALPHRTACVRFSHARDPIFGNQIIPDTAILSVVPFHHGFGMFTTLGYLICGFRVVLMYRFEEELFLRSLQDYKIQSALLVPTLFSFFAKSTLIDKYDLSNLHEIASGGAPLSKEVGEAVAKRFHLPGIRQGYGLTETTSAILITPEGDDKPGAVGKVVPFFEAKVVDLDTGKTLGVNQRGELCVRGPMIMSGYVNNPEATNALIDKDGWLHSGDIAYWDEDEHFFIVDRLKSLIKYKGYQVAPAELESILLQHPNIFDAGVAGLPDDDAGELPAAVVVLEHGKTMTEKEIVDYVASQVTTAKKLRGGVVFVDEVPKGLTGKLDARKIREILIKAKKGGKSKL
Summary of the method: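 Quantitative HTS format; KM concentrations of both substrates. Purified P. pyralis FLuc activity quantified from luminescence images.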

[14] = qHTS assay to identify small molecule antagonists of the estrogen related receptor signaling pathway with the pleiotropic PPARgamma coactivator (PGC) from Tox21 10K library (AID 1224841; call rule not given here; note: series mostly up to about 92 µM; actives are mostly falling curves and most rising ones were filed inactive; nearly all actives have a fitted effect of over 50% in size)
Summary of the method: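 Luminescence (One-Glo, 30 min at room temperature) after 18 h compound treatment at 37 C of PGC/ERR reporter cells plated at 2,000 cells/well and settled 6 h beforehand.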

[15] = qHTS assay to identify small molecule agonists of the estrogen related receptor signaling pathway with the pleiotropic PPARgamma coactivator (PGC) from Tox21 10K library (AID 1224842); note: nearly all actives have a fitted effect of over 15% in size
Summary of the method: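 PGC/ERR reporter cells (NTP line) were seeded 2,000 per well, rested 6 h at 37 C/5% CO2, then pin-dosed with compounds in DMSO for 18 h at 37 C; luciferase read by One-Glo luminescence after 30 min at room temperature.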

[16] = qHTS assay to identify small molecule antagonists of the estrogen related receptor (ERR) signaling pathway - cell viability counter screen (AID 1224818);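 note: series mostly up to about 46 µM; viability measured after 17.5 h of compound exposure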
Summary of the method: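 Cytotoxicity counter screen: fluorescence from CellTiter-Fluor, added after 17.5 h compound exposure at 37 C and read 30 min later. ERR cell line seeded at 2,000 cells/well, preincubated 6 h before dosing.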

[17] = qHTS assay to identify small molecule antagonists of the estrogen related receptor signaling pathway with the pleiotropic PPARgamma coactivator (PGC) cell viability counter screen (AID 1224822; note: series mostly up to about 46 µM)
Summary of the method: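 Viability counter-screen read by fluorescence intensity after 30 min with CellTiter-Fluor at 37 C; PGC/ERR reporter cells were exposed to compounds for 17.5 h at 37 C following a 6 h preincubation.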
% is set by controls: 0 for no effect and ±100 for the full control effect.

Cc1[nH]cnc1-c1ccc(Cl)cc1
inactive: Potency [1] | outcome [2] | outcome [3] | outcome [4] | Potency [5] | outcome [6] | outcome [7] | Potency [8]

COCCc1ccc(OCC2CO2)cc1 (centres undefined)
inactive: Potency [1] | outcome [2] | outcome [3] | outcome [4] | Potency [9] | Potency [10] | Potency [5] | outcome [6] | outcome [7] | Potency [8]

Cc1cccc2nccnc12
inactive: Potency [1] | outcome [2] | outcome [3] | outcome [4] | Potency [10] | Potency [5] | outcome [7] | Potency [8]

CC(S)C(=O)NCC(=O)O (centres undefined)
inactive: Potency [1] | outcome [2] | outcome [3] | outcome [4] | Potency [10] | Potency [5] | outcome [6] | Potency [11] | outcome [7] | Potency [8]

Cc1ccccc1N=O
inactive: Potency [1] | outcome [2] | outcome [3] | Potency [12] | Potency [9] | Potency [13] | Potency [10] | Potency [5] | outcome [7] | Potency [14] | outcome [15] | Potency [8]

OCCCCC(O)CO (centres undefined)
active: Potency [1] 11.6 µM
inactive: outcome [2] | outcome [3] | Potency [12] | Potency [9] | Potency [13] | Potency [10] | Potency [5] | outcome [7] | Potency [14] | outcome [15] | Potency [8]

CC1COc2ccccc2N1 (centres undefined)
inactive: Potency [1] | outcome [2] | outcome [3] | outcome [4] | Potency [9] | Potency [10] | Potency [5] | outcome [6] | Potency [11] | outcome [7] | Potency [14] | outcome [15] | Potency [8]

O=C(c1ccc(O)cc1)c1ccc(O)c(O)c1O
active: Potency [13] 63.5 µM
inactive: Potency [1] | outcome [2] | outcome [3] | outcome [4] | outcome [6] | outcome [7] | Potency [14] | outcome [15]

O=C(O)Cc1ccc(Cl)cc1Cl
inactive: Potency [1] | outcome [2] | outcome [3] | outcome [4] | Potency [9] | Potency [13] | Potency [10] | Potency [5] | outcome [7] | Potency [8]

CCCCCCCCCC(C)=O
inactive: Potency [1] | outcome [2] | outcome [3] | outcome [4] | Potency [9] | Potency [13] | Potency [5] | outcome [6] | Potency [11] | outcome [7] | Potency [8]

COC(=O)C1CC(=O)C(C(=O)OC)CC1=O (centres undefined)
inactive: activation [1] 10.5% [at 6.98 µM] | activity change, negative = cytotoxicity [2] 8.97% [at 6.97 µM] | activity change, negative = cytotoxicity [3] 3.23% [at 8.39 µM] | activity, negative = inhibition [4] -2.77% [at 8.39 µM] | viability change, negative = cytotoxic [9] 2.89% [at 8.39 µM] | activity change, negative = inhibition [13] 0.09% [at 10.5 µM] | viability change, negative = cytotoxic [10] 10.3% [at 8.39 µM] | activity change, negative = cytotoxicity [5] 2.02% [at 8.39 µM] | viability change, negative = cytotoxic [7] 11% [at 8.39 µM] | activity, negative = inhibition [14] 1.96% [at 8.39 µM] | activation [15] 0.14% [at 8.39 µM] | activation [8] -7.69% [at 8.39 µM]

CC(C)CC(C)CC(C)CC(C)COC(=O)c1ccccc1C(=O)OCC(C)CC(C)CC(C)CC(C)C (centres undefined)
inactive: Potency [1] | outcome [2] | outcome [3] | outcome [4] | Potency [9] | Potency [13] | Potency [10] | Potency [5] | outcome [7] | Potency [14] | outcome [15] | Potency [8]

FC(F)(F)c1ccccc1-n1ccnc1
inactive: Potency [1] | outcome [2] | outcome [3] | Potency [12] | outcome [16] | outcome [17] | Potency [9] | Potency [10] | Potency [5] | outcome [6] | outcome [7]

CC(=O)Nc1ccc(S(=O)(=O)Nc2ccc([N+](=O)[O-])cc2)cc1
inactive: Potency [1] | outcome [2] | outcome [3] | outcome [4] | outcome [6] | Potency [11] | Potency [8]

COc1ccc2nc(SCc3ncc(C)c(OC)c3C)[nH]c2c1
inactive: Potency [1] | outcome [2] | outcome [3] | outcome [4] | Potency [9] | Potency [10] | Potency [5] | outcome [6] | outcome [7] | Potency [14] | outcome [15] | Potency [8]

CCCC/C=C/C=C\C=O
inactive: Potency [1] | outcome [2] | outcome [3] | Potency [12] | Potency [9] | Potency [13] | Potency [10] | Potency [5] | outcome [6] | Potency [11] | outcome [7] | Potency [8]

CC(CC=O)CCCC(C)(C)O (centres undefined)
inactive: Potency [1] | outcome [2] | outcome [3] | outcome [4] | Potency [9] | Potency [13] | Potency [10] | Potency [5] | outcome [7] | Potency [14] | outcome [15]

CCC(C)(CCC(C)C)C(=O)O (centres undefined)
inactive: Potency [1] | outcome [2] | outcome [3] | outcome [4] | Potency [9] | Potency [10] | Potency [5] | outcome [7] | Potency [14] | outcome [15]

CC(C)CC(=O)O
active: Potency [1] 10.7 µM
inactive: outcome [2] | outcome [3] | Potency [12] | Potency [9] | Potency [13] | Potency [10] | Potency [5] | outcome [7] | outcome [15] | Potency [8]

COc1ccc(S(=O)(=O)N2c3ccc(Cl)cc3[C@@](O)(c3ccccc3Cl)[C@H]2C(=O)N2CCC[C@@H]2C(N)=O)cc1OC
inactive: Potency [1] | outcome [2] | outcome [3] | Potency [12] | Potency [9] | Potency [13] | Potency [10] | Potency [5] | outcome [7]

CC(C)c1ccc2cc(C(C)C)ccc2c1
active: Potency [13] 15.9 µM
inactive: Potency [1] | outcome [2] | outcome [3] | outcome [4] | Potency [9] | Potency [10] | Potency [5] | outcome [7] | Potency [8]

Oc1ccccc1-c1nnco1
inactive: Potency [1] | outcome [2] | outcome [3] | outcome [4] | Potency [9] | Potency [13] | Potency [5] | outcome [7] | Potency [8]
